This excerpt belongs to a sample that is enriched for hits.
Tg IFNy HTS = inhibitors of Toxoplasma gondii growth with IFN-gamma. Toxoplasma gondii growth in IFN-gamma-treated host cells; active compounds read low. activity change, negative = inhibition, % (test concentration not listed). actives 3.8% (n = 69,000). AID 1259416; in the data active means activity change below about -70%, passing the limit was not always enough;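 further: host cells are HeLa cells infected with Toxoplasma gondii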
* marks the source's active call; other numbers are inactive results; ! = a repeat was not active.

Screening C=CCNC(=O)C1(Cc2cccc(-c3cncnc3)c2)CCN(C(=O)c2cnccn2)CC1 returned Tg IFNy HTS -93*.
For N#CCCn1nc(-c2cccnc2)oc1=O the results were Tg IFNy HTS 52.
`COCCNC(=O)C1CN(Cc2c(C)noc2C)Cc2ccnn2C1` (centres undefined) gave Tg IFNy HTS -1.
CCc1nc(-c2c(-c3ccccc3)ncn2CCCO)c(C)[nH]1 was read as Tg IFNy HTS 3.
`COc1cccc(Cn2cc(NC(=O)C3(c4cc(C)cc(C)c4)CCOCC3)cn2)c1` gave Tg IFNy HTS -4.
For Cc1ccc(-c2nc(C)c(CCNC(=O)C(=O)Nc3ccc4c(c3)OCCO4)s2)cc1 the results were Tg IFNy HTS -38.
`O=C(Cc1ccc(F)cc1)NCCc1csc(-c2ccc(F)cc2)n1` gave Tg IFNy HTS 30.
`COCCN1C(=O)CCc2cc(NS(=O)(=O)c3ccccc3)ccc21` gave Tg IFNy HTS -27.
COc1ccc(S(=O)(=O)Nc2cncc(C(=O)NCCc3nc4ccccc4[nH]3)c2)cc1 was read as Tg IFNy HTS 20.
For CCCc1nc(C)c(CNC(=O)c2c(Cl)c(C)nn2C)s1 the results were Tg IFNy HTS -37.
Screening CCc1[nH]n2c(=O)c(C)c(C)nc2c1-c1ccccc1 returned Tg IFNy HTS -7.
CC(C)(C)n1nc(-c2cccc3ccccc23)c2c(N)ncnc21 was read as Tg IFNy HTS -76*!.
Screening O=C(CSc1ccccn1)c1ccc(OCc2ccc(F)cc2)cc1 returned Tg IFNy HTS -23.
c1ccc(COC(CN2CCCC2)CN2CCCC2)cc1 was read as Tg IFNy HTS -6.
For CCN(CC)Cc1cnc2c(C(=O)NCc3nccs3)cnn2c1 the results were Tg IFNy HTS -1.
CCOC(=O)c1[nH]c(C)c(S(=O)(=O)NC2CCCCNC2=O)c1C (centres undefined) was read as Tg IFNy HTS -95*.
`Clc1ccc(NCn2nnc3ccccc32)cc1` gave Tg IFNy HTS 90.
`COc1cccc(-n2c(=O)c(C(=O)Nc3ccc(C)c(C)c3)c(O)c3cccnc32)c1` gave Tg IFNy HTS 150.
CN(CCn1cccn1)c1nc(-c2cccnc2)nc2c1cnn2C was read as Tg IFNy HTS -40.
`CCOc1ncccc1-c1ccc(C)nc1N` gave Tg IFNy HTS -90*.
Screening Cc1cc(C)cc(CCC(=O)N2CCN(S(=O)(=O)N3CCCC3)CC2)c1 returned Tg IFNy HTS 6.
`O=S(=O)(c1ccccc1)N1CC2CN(Cc3ccccc3F)C2C1` (centres undefined) gave Tg IFNy HTS -22.
Screening Cc1nc(C2CC2)ncc1C(=O)N(C)Cc1ccc2nsnc2c1 returned Tg IFNy HTS -6.
`CO[C@@H]1CN(C)C(=O)c2cc(NC(=O)c3ccc(Oc4ccccc4)cc3)ccc2OC[C@H](C)NC[C@@H]1C` gave Tg IFNy HTS -97*.
For Cn1cc(N2C[C@@H]3CN(C(=O)c4ccoc4)C[C@@H]3C2=O)cn1 the results were Tg IFNy HTS 7.
`CC(NC(=O)c1nc(Nc2ccc(F)cc2)c2ccccc2n1)c1ccccc1` (centres undefined) gave Tg IFNy HTS -8.
`Cc1nc(CC(=O)N2CCCCC2c2nnc3n2CCN(C)C3)cs1` (centres undefined) gave Tg IFNy HTS -47.
Screening Cc1ccc(F)cc1NC(=O)C(=S)NCc1ccccc1 returned Tg IFNy HTS -25.
CSc1ccc(CNC(=O)c2c(C)noc2C)s1 was read as Tg IFNy HTS -33.
CN(C)CCN1CCOC2(CCN(c3nccs3)CC2)c2ccccc21 was read as Tg IFNy HTS -46.
`COc1ccc(C)cc1Nc1nc(-c2nnc(-c3ccc(Cl)cc3)o2)nc2ccccc12` gave Tg IFNy HTS 89.
`Cc1ccc2c(c1)c(CNc1nc(-c3ccncc3)nc3c1CNC3)nn2C` gave Tg IFNy HTS -16.
COc1ccc(F)c(CN(CCCN(C)C)Cc2ccccn2)c1 was read as Tg IFNy HTS 4.
CC1=NN(C)C(=O)/C1=N\OC(=O)c1ccc(Cl)cc1 was read as Tg IFNy HTS -24.
`CC(=O)Nc1ccc(C(=O)N(c2ccc(C)cc2)C2(C(=O)NCc3ccccc3)CCN(C(C)=O)CC2)cc1` gave Tg IFNy HTS 80.
Screening Cc1onc(-c2ccccc2)c1NC(=O)NCc1csc(-c2cccs2)n1 returned Tg IFNy HTS 7.
`Cn1ncc2c(NCc3cc(C(C)(C)C)n[nH]3)nc(C(C)(C)C)nc21` gave Tg IFNy HTS -75*.
O=C(NCCc1csc(-c2ccc(F)cc2)n1)c1ccccc1F was read as Tg IFNy HTS -70.
CCOc1ccccc1-c1nc(Cn2nnc(C(=O)Nc3ccccc3OC)c2C)c(C)o1 was read as Tg IFNy HTS -19.
CC1c2cccn2CCN1Cc1ccc(Sc2nncn2C)o1 (centres undefined) was read as Tg IFNy HTS 3.
`CSc1sc(NC(=O)Nc2ccc(Cl)cc2)cc1S(=O)(=O)C(C)C` gave Tg IFNy HTS -84*.
For Cc1cccc(-c2nnc(-c3nc(NCc4ccc(N(C)C)cc4)c4ccccc4n3)o2)c1 the results were Tg IFNy HTS 6.
Screening Cc1oc(-c2ccccc2Cl)cc1C(=O)N1CCCCC1CO (centres undefined) returned Tg IFNy HTS -45.
For CC(C)(C)C(=O)CN1CCC2(CC1)NC(=O)c1ccccc1N2 the results were Tg IFNy HTS 36.
Screening CCOc1cc2c(cc1OCC)C(c1ccccc1)N(c1ccc(C(=O)O)cc1)C(=O)C2 (centres undefined) returned Tg IFNy HTS -16.
Screening Cc1cc(-c2noc(C(C)(C)C)n2)no1 returned Tg IFNy HTS -1.
For Cc1scc(C(=O)NCC2CCC(c3ncc(Cl)cc3-c3ccncc3)CC2)c1C (centres undefined) the results were Tg IFNy HTS -88*.
For CCN(CC)c1ncnc2c1cnn2CC(=O)NCc1ccc(F)c(Cl)c1 the results were Tg IFNy HTS -28.
CSc1scc(-c2ccc(Cl)cc2)c1C#N was read as Tg IFNy HTS -91*.
c1ccc(CCNc2nnns2)cc1 was read as Tg IFNy HTS -97*.
Screening CCOc1ccc2[nH]c(=O)c(CN3CCC[C@H]3COC)cc2c1 returned Tg IFNy HTS -68.
COC(=O)C[C@H]1CC[C@@H]2[C@@H](COc3ccc(NC(=O)Nc4cccc(C#N)c4)cc3C(=O)N2C)O1 was read as Tg IFNy HTS -79*.
Screening O=C(NCCc1csc(-c2ccc(F)cc2)n1)c1ccc(Br)cc1 returned Tg IFNy HTS -79*.
For CCNC(=O)c1c2c(N3CCN(C)CC3)ncnc2n2ccccc12 the results were Tg IFNy HTS 35.
`Cc1ccccc1CNC(=O)c1nc(N2CCOCC2)c2ccccc2n1` gave Tg IFNy HTS -35.
Fc1ccccc1-n1cc(-c2ccnc(NCc3ccon3)n2)cn1 was read as Tg IFNy HTS -76*.
Screening Cn1cc(CN2CCc3ncnc(-c4cccc(F)c4)c3CC2)cn1 returned Tg IFNy HTS -6.

Compound activity deposited in PubChem by Broad Institute.
